The source of these data is PubChem BioAssay (NCI).

Compounds without any hit were thinned out: in the full panel of roughly 83,000, 20% have a hit.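 Treatment: one concentration, 48 hours, 96-well format. Scoring: percent growth, with anything below 10 considered active.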 Unmarked numbers belong to inactive results. Active and inactive are the calls of the source.

What all share (experiment): NCI-60 one-dose screen, 48 h (100 = growth as untreated, 0 = no growth, -100 = all killed)
Common to all, as to settings: 10 µM unless noted

Assay [1] has as its system NCI-H23 lung.
In assay [2] the test system is NCI-H226 lung.
Assay [3] relates to NCI-H322M lung.
Assay [4] has as its system HOP-62 NSCLC.
Assay [5] concerns NCI-H460 lung.
Assay [6] concerns HOP-92 NSCLC.
The subject of assay [7] is NCI-H522 lung.
Assay [8] concerns A549/ATCC NSCLC.
The test system of assay [9] is 786-0 renal.
Assay [10] deals with COLO 205 colon.

As to `Oc1cc(/C=C/c2nc(N3CCOCC3)c3cc(Cl)c(Cl)cc3n2)cc(O)c1O`, the growth in assay [1] is 101%; in assay [2], 85.8%; in [3], 113%; in assay [4], 97.2%; in assay [5], 101%; in [6], 102%. The growth was 88.6% in assay [7], 106% in assay [8], 95.7% in [9] and 108% in assay [10].
On to `Nc1ccc(Br)cn1`, for which the growth was 104% in [1]; 99.9% in [2]; 104% in [3]; 101% in assay [4]; 106% in assay [5]; 89.4% in assay [6]. In addition, the growth in assay [7] was 95.4%; in assay [8], 103%; in assay [9], 106%; in [10] it was 113%.
As for `Cn1cnc2c1c(=O)n(CCC(=O)Nc1ccc(F)cc1)c(=O)n2C`, the growth is 95.8% in assay [1]; 106% in assay [2]; 107% in assay [3]; 100% in assay [4]; 108% in assay [5]; 96.4% in [6]. Moreover, the growth is 87.3% in [7], 89.1% in assay [8], 94.8% in [9] and 104% in [10].
With `C=C(C)[C@@H]1CC[C@]2(C(=O)N3CCN(CC)CC3)CC[C@]3(C)[C@H](CC[C@@H]4[C@@](C)(CCC(=O)N5CCN(CC)CC5)[C@H](C(=C)C)CC[C@]43C)[C@@H]12`, the growth in assay [1] is 74.4%; in assay [2], 79.6%; in assay [3], 89%; in assay [4], 88.7%; in [5] it was 25.1%; in assay [6], 52.2%. In addition, the growth in assay [7] is 77.9%; in assay [8] it was 57.4%; in assay [9], 0.392% (active); in assay [10], 61.1%.
With `COC(=O)[C@]12CC[C@@H](C)[C@H](C)[C@@H]1C1=CC(=O)[C@@H]3[C@@]4(C)C[C@@H](OC(C)=O)[C@H](OC(C)=O)[C@@](C)(COC(C)=O)[C@@H]4C(=O)C[C@@]3(C)[C@]1(C)CC2`, the growth in [1] is 45.4%; in [2], 41.8%; in assay [3], 82.6%; in assay [4], 58.2%; in [5], 32.4%; in assay [6], 18.1%. Further, the growth is 47.6% in assay [7], 42.5% in [8], 68.5% in [9] and 39.5% in assay [10].
In the case of `Cn1c(=O)c2c(nc(Br)n2CC(=O)Nc2ccc(F)cc2)n(C)c1=O`, the growth in [1] was 95.8%; in assay [2], 103%; in [3], 111%; in [4] it was 96.9%; in [5], 109%; in assay [6], 87.6%. The growth is 81.3% in assay [7], 92.5% in assay [8], 95.3% in [9] and 104% in assay [10].
Consider `Nc1c(C(=O)Nc2cccc(Br)c2)sc2nc3c(cc12)C(=O)CCC3`, for which the growth in [1] is 34%; in [2] it was 75.1%; in [3], 64.7%; in assay [4], 40.4%; in assay [5], 4.31% (active); in assay [6], 79.3%. For the same compound, the growth in assay [7] was -20% (active); in [8] it was 24.4%; in [9], 51.8%; in [10], -11.2% (active).
Take `CC1c2ccccc2N(S(=O)(=O)c2ccccc2)C1C` (stereo not given): the growth in assay [1] was 89.4%; in assay [2], 88.4%; in assay [3] it was 102%; in [4] it was 95.4%; in assay [5] it was 115%; in [6], 86.8%. The growth in assay [7] was 76.9%; in [8], 92%; in [9], 102%; in assay [10] it was 97.6%.
`Nc1c(C(=O)Nc2c(Cl)cccc2Cl)sc2nc3c(cc12)CCCC3`: the growth in [1] is 84.1%; in assay [2], 91.4%; in [3], 94%; in assay [4], 50.1%; in assay [5], 66.4%; in assay [6] it was 89.2%. Besides, the growth was 62.8% in [7], 66.5% in assay [8], 103% in assay [9] and 70.3% in [10].
For the compound `Cc1cc(Cl)c2c(N(C)C)cccc2n1`, the growth was 96% in assay [1]; 101% in [2]; 89.9% in assay [3]; 102% in assay [4]; 104% in assay [5]; 115% in [6]. Also, the growth was -75.5% (active) in assay [7], 100% in [8], 102% in [9] and 105% in assay [10].
For the compound `COc1cc(/C=N/Nc2ncnc3c2c(C)nn3-c2ccc(F)cc2)ccc1O`, the growth in assay [1] was 90.6%; in [2], 102%; in assay [3], 85.6%; in assay [4], 106%; in assay [5] it was 88.1%; in assay [6], 60.5%. Moreover, the growth in assay [7] is 72.9%; in [8] it was 97.6%; in [9], 88.6%; in assay [10], 104%.
Consider `Clc1ccc(Cn2cc(-c3nc4ccc(Br)nc4n3Cc3ccc(Cl)cc3)c3cccnc32)cc1`, for which the growth in assay [1] is 65.9%; in [2], 77.7%; in assay [3], 81.1%; in [4], 82.7%; in assay [5], 97.4%; in assay [6], 65.4%. The growth in assay [7] was 70%; in assay [8] it was 95.9%; in assay [9], 90.5%; in assay [10] it was 94.5%.
As to `C#CCn1c(C)cc(C)c(C#N)c1=O`, the growth is 107% in assay [1]; 114% in assay [2]; 103% in assay [3]; 109% in [4]; 107% in assay [5]; 98.3% in assay [6]. Further, the growth in assay [7] was 103%; in [8], 104%; in assay [9], 99.9%; in assay [10], 110%.
Regarding `Cn1cc(-c2csc(-c3cn(CCNC(=O)OC(C)(C)C)c4ccc(F)cc34)n2)c2cccnc21`, the growth is 57% in [1]; 50.8% in assay [2]; 83.9% in assay [3]; 65.7% in assay [4]; 85.9% in assay [5]; 49.2% in [6]. The growth in assay [7] is 44.3%; in [8], 63.1%; in assay [9], 88.1%; in assay [10], 67.5%.
With `CC1(c2ccccc2)OC1C(=O)O` (stereo not given), the growth in assay [1] was 94.1%; in [2], 104%; in assay [3], 97.9%; in assay [4] it was 107%; in assay [5], 107%; in assay [6] it was 119%. The growth is 97.8% in [7], 105% in [8], 99.7% in assay [9] and 115% in [10].
As for `COc1cccc(-c2nn(-c3ccccc3)cc2-c2ccnc(NCCNS(=O)(=O)c3cccc(F)c3)c2)c1`, the growth in assay [1] was 38.4%; in assay [2] it was 39.3%; in assay [3] it was 59%; in assay [4], 55.3%; in [5] it was 24.2%; in assay [6], 22.3%. For the same compound, the growth in [7] is 3.7% (active); in assay [8] it was 24.8%; in assay [9], 25.9%; in [10] it was 16.6%.
As for `Cc1cc(N(CCCNc2ccnc3cc(Cl)ccc23)Cc2ccco2)nc(Cl)n1`, the growth was 31.5% in assay [1]; 68.1% in [2]; 76.6% in assay [3]; 41.6% in [4]; 57.1% in assay [5]; 27.1% in [6]. Besides, the growth is 59.9% in [7], 67% in assay [8], 55.6% in assay [9] and 24.5% in [10].
For the compound `CCc1ccccc1NC(=O)c1sc2nc3c(cc2c1N)CCCC3`, the growth was 52.7% in assay [1]; 73.4% in assay [2]; 74.9% in assay [3]; 35.6% in [4]; 20.6% in assay [5]; 37.1% in assay [6]. The growth in assay [7] was 15%; in [8], 36.7%; in [9], 44.1%; in assay [10], 36%.
Take `NC1=C(C/C(N)=N\O)C(c2ccccc2Cl)c2c(ccc3ccccc23)O1` (stereo not given): the growth in assay [1] was 86.9%; in [2], 89.4%; in [3], 96.4%; in assay [4] it was 78.2%; in assay [5], 87.8%; in [6], 75.7%. The growth in assay [7] was 55.4%; in assay [8], 87.3%; in [9] it was 93.4%; in assay [10], 118%.
Consider `C/C(=N\Nc1cc(C)c2ccccc2n1)c1ccccn1`, for which the growth in assay [1] is 14%; in assay [2], -2.65% (active); in [3] it was -2.12% (active); in assay [4], 15.1%; in assay [5], -44.7% (active); in assay [6] it was -13.9% (active). For the same compound, the growth in [7] was -25.7% (active); in [8] it was -0.781% (active); in [9], -63.9% (active); in assay [10] it was 3.41% (active).
Turning to `Cn1cc(-c2csc(-c3cn(CCN)c4ccccc34)n2)c2cccnc21`, the growth was 59.3% in assay [1]; 66.4% in [2]; 70.9% in [3]; 40.1% in assay [4]; 24.8% in assay [5]; 37.6% in [6]. Moreover, the growth in [7] is 65.8%; in assay [8], 40%; in assay [9], 46.7%; in assay [10], 20.7%.
Take `Cn1cc(-c2nc(-c3cn(C)c4ncccc34)cs2)c2cc(F)ccc21`: the growth is 43.3% in assay [1]; 68.8% in assay [2]; 57% in assay [3]; 53.7% in [4]; 15.8% in [5]; 72.4% in assay [6]. In addition, the growth is -0.482% (active) in assay [7], 38.1% in [8], 45.9% in assay [9] and 31.3% in assay [10].
With `O=S(=O)(NCCNc1cc(-c2cn(-c3ccccc3)nc2-c2cccc(O)c2)ccn1)c1ccc(Cl)cc1`, the growth is 36.6% in assay [1]; 45.9% in [2]; 56.8% in assay [3]; 51.4% in [4]; 26.3% in [5]; 33.8% in [6]. Also, the growth in assay [7] is 32.3%; in assay [8] it was 31.1%; in [9], 12%; in assay [10], -48% (active).
On to `COC(=O)[C@]12CC[C@@H](C)[C@H](C)[C@@H]1C1=CC[C@@H]3[C@@]4(C)CC(=O)[C@H](OC(=O)c5ccco5)[C@@]5(C)COC(=C45)C[C@@]3(C)[C@]1(C)CC2`, for which the growth is 33.5% in [1]; 23.6% in assay [2]; 53.7% in assay [3]; 34.4% in [4]; 9.59% (active) in assay [5]; 60.6% in [6]. Moreover, the growth in assay [7] is 26.9%; in assay [8] it was 25%; in assay [9] it was 6.39% (active); in [10], -40.6% (active).
With `C=C(C)[C@@H]1CC[C@]2(C(=O)O)CC[C@]3(C)[C@H](CC[C@@H]4[C@@]5(C)C/C(=C/c6cccc(I)c6)C(=O)C(C)(C)[C@@H]5CC[C@]43C)[C@@H]12`, the growth in assay [1] is 20.3%; in assay [2], 31.5%; in assay [3], 37.2%; in assay [4] it was 21.8%; in [5], 11.8%; in assay [6], 16%. Moreover, the growth is 10% in assay [7], 17.2% in [8], 25% in assay [9] and 28% in assay [10].
In the case of `COc1c(N)c2c(c([N+](=O)[O-])c1OC)C(=O)OC2`, the growth in assay [1] is 120%; in assay [2], 110%; in assay [3] it was 99.8%; in assay [4], 107%; in [5], 113%; in assay [6], 92.3%. For the same compound, the growth was 98.6% in assay [7], 96.1% in assay [8], 102% in assay [9] and 116% in [10].
